PubChem BioAssay AID1159580 (chemical genetic matrix, 2015)
The whole screen tested about 5,500 compounds, of which about 2,000 (36%) were called active. Roughly 18% stayed inconclusive and do not appear here. Cut-off read from the data, not from the text of the source: active = normalized growth mostly below about 0.91 (no sharp cut-off); inconclusive = no clear call, values can overlap the other calls; inactive = mostly above about 0.92. Some of the results follow.

Assay: chemical genetic growth profiling, strain panel (AID 1159580);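 note: tested at 20 µM; growth read once vehicle control cultures reached saturation at 30 °C; 1 = growth at the plate median or of vehicle wells; lower values mean less growth of the strain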
Conditions: growth OD

Measured: normalized growth

COC1=CC(=O)OC(CCc2ccc(OC)c(OC)c2)C1 (stereo unspecified)
inactive: S. cerevisiae deletion strains, locus YAL013W, strain DEP1, stronger effect = lower value 0.988 | S. cerevisiae deletion strains, locus YBR021W, strain FUR4, stronger effect = lower value 0.991 | S. cerevisiae deletion strains, locus YBR229C, strain ROT2, stronger effect = lower value 1.01 | S. cerevisiae deletion strains, locus YCL029C, strain bik1, stronger effect = lower value 1.03 | S. cerevisiae deletion strains, locus YDL035C, strain GPR1, stronger effect = lower value 1.01 | S. cerevisiae deletion strains, locus YDL074C, strain BRE1, stronger effect = lower value 1.02 | S. cerevisiae deletion strains, locus YDL101C, strain DUN1, stronger effect = lower value 1.01 | S. cerevisiae deletion strains, locus YDL134C, strain PPH21, stronger effect = lower value 1 | S. cerevisiae deletion strains, locus YDL185W, strain tfp1, stronger effect = lower value 1.02 | S. cerevisiae deletion strains, locus YDL192W, strain arf1, stronger effect = lower value 1.02 | S. cerevisiae deletion strains, locus YDR101C, strain arx1, stronger effect = lower value 1.01 | S. cerevisiae deletion strains, locus YDR150W, strain NUM1, stronger effect = lower value 1.01 | S. cerevisiae deletion strains, locus YDR162C, strain NBP2, stronger effect = lower value 1.01 | S. cerevisiae deletion strains, locus YDR318W, strain mcm21, stronger effect = lower value 1.01 | S. cerevisiae deletion strains, locus YDR388W, stronger effect = lower value 1.01 | S. cerevisiae deletion strains, locus YDR502C, strain sam2, stronger effect = lower value 1.01 | S. cerevisiae deletion strains, locus YEL061C, strain CIN8, stronger effect = lower value 1.01 | S. cerevisiae deletion strains, locus YER110C, stronger effect = lower value 1.02 | S. cerevisiae deletion strains, locus YER155C, strain BEM2, stronger effect = lower value 1.01 | S. cerevisiae deletion strains, locus YER167W, strain BCK2, stronger effect = lower value 1.02 | S. cerevisiae deletion strains, locus YGL078C, strain dbp3, stronger effect = lower value 1.02 | S. cerevisiae deletion strains, locus YGL086W, strain mad1, stronger effect = lower value 1.02 | S. cerevisiae deletion strains, locus YGL248W, strain PDE1, stronger effect = lower value 1.01 | S. cerevisiae deletion strains, locus YGR078C, strain PAC10, stronger effect = lower value 1.01 | S. cerevisiae deletion strains, locus YGR135W, strain pre9, stronger effect = lower value 1.01 | S. cerevisiae deletion strains, locus YGR229C, strain SMI1, stronger effect = lower value 1 | S. cerevisiae deletion strains, locus YGR252W, strain gcn5, stronger effect = lower value 1 | S. cerevisiae deletion strains, locus YHR030C, strain SLT2, stronger effect = lower value 1.01 | S. cerevisiae deletion strains, locus YHR079C, strain IRE1 (second series), stronger effect = lower value 1.01 | S. cerevisiae deletion strains, locus YHR094C, strain hxt1, stronger effect = lower value 1.01 | S. cerevisiae deletion strains, locus YHR129C, strain ARP1, stronger effect = lower value 1.01 | S. cerevisiae deletion strains, locus YHR200W, strain rpn10, stronger effect = lower value 1.01 | S. cerevisiae deletion strains, locus YIL066C, strain RNR3, stronger effect = lower value 1 | S. cerevisiae deletion strains, locus YIL073C, strain SPO22, stronger effect = lower value 1.07 | S. cerevisiae deletion strains, locus YIL125W, strain kgd1, stronger effect = lower value 1.02 | S. cerevisiae deletion strains, locus YIR030C, strain dcg1, stronger effect = lower value 1.01 | S. cerevisiae deletion strains, locus YJL095W, strain BCK1, stronger effect = lower value 1.02 | S. cerevisiae deletion strains, locus YJL134W, strain LCB3, stronger effect = lower value 1 | S. cerevisiae deletion strains, locus YJL168C, strain set2, stronger effect = lower value 1 | S. cerevisiae deletion strains, locus YJL187C, strain SWE1 (second series), stronger effect = lower value 1.01 | S. cerevisiae deletion strains, locus YJR043C, strain POL32, stronger effect = lower value 1.02 | S. cerevisiae deletion strains, locus YJR075W, strain HOC1, stronger effect = lower value 1.02 | S. cerevisiae deletion strains, locus YKL009W, strain mrt4, stronger effect = lower value 1.03 | S. cerevisiae deletion strains, locus YKL068W, stronger effect = lower value 1.01 | S. cerevisiae deletion strains, locus YKL085W, strain MDH1 (second series), stronger effect = lower value 1.01 | S. cerevisiae deletion strains, locus YKL085W, strain MDH1, stronger effect = lower value 1.01 | S. cerevisiae deletion strains, locus YKL190W, strain CNB1, stronger effect = lower value 1.01 | S. cerevisiae deletion strains, locus YKR001C, strain vps1, stronger effect = lower value 1.04 | S. cerevisiae deletion strains, locus YLR039C, strain RIC1, stronger effect = lower value 1.07 | S. cerevisiae deletion strains, locus YLR058C, strain SHM2, stronger effect = lower value 1.01 | S. cerevisiae deletion strains, locus YLR102C, strain apc9, stronger effect = lower value 1.01 | S. cerevisiae deletion strains, locus YLR262C, strain YPT6, stronger effect = lower value 1.07 | S. cerevisiae deletion strains, locus YLR268W, strain sec22, stronger effect = lower value 1.01 | S. cerevisiae deletion strains, locus YLR330W, strain CHS5, stronger effect = lower value 1.01 | S. cerevisiae deletion strains, locus YLR342W, strain FKS1 (second series), stronger effect = lower value 1.01 | S. cerevisiae deletion strains, locus YLR371W, strain rom2, stronger effect = lower value 1.01 | S. cerevisiae deletion strains, locus YLR418C, strain cdc73, stronger effect = lower value 1.01 | S. cerevisiae deletion strains, locus YML016C, strain PPZ1, stronger effect = lower value 1.01 | S. cerevisiae deletion strains, locus YML032C, strain rad52, stronger effect = lower value 1.04 | S. cerevisiae deletion strains, locus YML124C, strain tub3, stronger effect = lower value 1.02 | S. cerevisiae deletion strains, locus YMR078C, strain ctf18, stronger effect = lower value 1.02 | S. cerevisiae deletion strains, locus YMR223W, strain ubp8, stronger effect = lower value 1.02 | S. cerevisiae deletion strains, locus YMR263W, strain SAP30, stronger effect = lower value 1.01 | S. cerevisiae deletion strains, locus YMR307W, strain GAS1, stronger effect = lower value 1.03 | S. cerevisiae deletion strains, locus YNL067W, strain RPL9B, stronger effect = lower value 1.01 | S. cerevisiae deletion strains, locus YNL128W, strain TEP1, stronger effect = lower value 1.01 | S. cerevisiae deletion strains, locus YNL153C, strain GIM3, stronger effect = lower value 1.01 | S. cerevisiae deletion strains, locus YNL233W, strain BNI4, stronger effect = lower value 1 | S. cerevisiae deletion strains, locus YNL250W, strain rad50, stronger effect = lower value 1.01 | S. cerevisiae deletion strains, locus YNL271C, strain bni1, stronger effect = lower value 1.01 | S. cerevisiae deletion strains, locus YNL298W, strain CLA4, stronger effect = lower value 1.02 | S. cerevisiae deletion strains, locus YNL307C, strain MCK1, stronger effect = lower value 1.01 | S. cerevisiae deletion strains, locus YNL322C, strain KRE1, stronger effect = lower value 1.01 | S. cerevisiae deletion strains, locus YNR052C, strain pop2, stronger effect = lower value 1.02 | S. cerevisiae deletion strains, locus YOL006C, strain TOP1, stronger effect = lower value 1.09 | S. cerevisiae deletion strains, locus YOL012C, strain htz1 1.25 | S. cerevisiae deletion strains, locus YOL147C, strain pex11, stronger effect = lower value 1.01 | S. cerevisiae deletion strains, locus YOR061W, strain CKA2, stronger effect = lower value 1.01 | S. cerevisiae deletion strains, locus YOR069W, strain VPS5, stronger effect = lower value 1 | S. cerevisiae deletion strains, locus YOR136W, strain idh2, stronger effect = lower value 1.02 | S. cerevisiae deletion strains, locus YOR144C, strain elg1, stronger effect = lower value 1.02 | S. cerevisiae deletion strains, locus YOR184W, strain ser1, stronger effect = lower value 1.03 | S. cerevisiae deletion strains, locus YOR316C, strain cot1, stronger effect = lower value 1.02 | S. cerevisiae deletion strains, locus YPL055C, strain LGE1, stronger effect = lower value 1.02 | S. cerevisiae deletion strains, locus YPL241C, strain CIN2, stronger effect = lower value 1 | S. cerevisiae deletion strains, locus YPR119W, strain clb2, stronger effect = lower value 1.01 | S. cerevisiae deletion strains, locus YPR141C, strain kar3, stronger effect = lower value 1.03 | S. cerevisiae deletion strains, locus YPR163C, strain tif3, stronger effect = lower value 1.02 | S. cerevisiae deletion strains, locus YPR167C, strain met16, stronger effect = lower value 1.02 | S. cerevisiae deletion strains, strain wtn01, stronger effect = lower value 1.01 | S. cerevisiae strains, strain wild type, stronger effect = lower value 0.999
